Data on eleven compounds can be found in PubChem BioAssay (NCATS).

Test [1] in a line: Quantitative High-Throughput drug screen in 47 multiple myeloma cell lines against the NCATS MIPE library collection: Karpas620_DSMZ cell viability assay (AID 1918959). Also: nearly all actives have a fitted effect of over 30% in size. In a few lines:
(§1)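 CellTiter-Glo luminescence (ATP) after 48 h compound exposure, 37C/5% CO2; 500 cells/well; MIPE 4.0 approved/investigational drugs pinned in; DMSO = 100%, media only = 0% viability.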

Test [2] is described as follows: Quantitative High-Throughput drug screen in 47 multiple myeloma cell lines against the NCATS MIPE library collection: KMM1_JCRB cell viability assay (AID 1918960). Also: nearly all actives have a fitted effect of over 30% in size. An outline of the steps:
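Here, 48 h treatment with MIPE 4.0 agents at 37 °C preceded an ATP luminescence read. Plating density was 500 cells per well.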

Test [3] in a line: Quantitative High-Throughput drug screen in 47 multiple myeloma cell lines against the NCATS MIPE library collection: Karpas417_ECACC cell viability assay (AID 1918961). The note with it: Karpas417 myeloma viability, CellTiter-Glo ATP luminescence, 48 h; viability (% of DMSO): at 45.8 µM (top of the series). An outline of the steps:
(§2)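 Myeloma cells (500 per well) were exposed to MIPE 4.0 compounds by pin transfer and incubated 48 hours at 37C, 5% CO2. Viability was read as ATP by CellTiter-Glo luminescence, normalised to DMSO (100%) and media-only (0%) wells.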
On the technique in general: Cellular ATP, detected with luciferase, serves as a proxy for viable cell number.

Test [4] is described as follows: Quantitative High-Throughput drug screen in 47 multiple myeloma cell lines against the NCATS MIPE library collection: JIM3_ECACC cell viability assay (AID 1918963; also: nearly all actives have a fitted effect of over 35% in size). In a few lines: as §1
The nature of test [5]: Quantitative High-Throughput drug screen in 47 multiple myeloma cell lines against the NCATS MIPE library collection: JIM1_ECACC cell viability assay (AID 1918964). An outline of the steps: (§3)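 Primary qHTS used for cherry-picking: cells at 500/well, library compounds for 48 h (37C, 5% CO2), luminescent ATP assay.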
The nature of test [6]: Quantitative High-Throughput drug screen in 47 multiple myeloma cell lines against the NCATS MIPE library collection: INA6_PLB cell viability assay (AID 1918965; also: nearly all actives have a fitted effect of over 55% in size). An outline of the steps:
as §2

Test [7] is described as follows: Quantitative High-Throughput drug screen in 47 multiple myeloma cell lines against the NCATS MIPE library collection: Karpas25_ECACC cell viability assay (AID 1918968; also: nearly all actives have a fitted effect of over 35% in size). In a few lines: as §3
Test [8] can be described thus: Quantitative High-Throughput drug screen in 47 multiple myeloma cell lines against the NCATS MIPE library collection: KMS27_JCRB cell viability assay (AID 1918970). Also: nearly all actives have a fitted effect of over 30% in size. The note with it: KMS27 myeloma cells, CellTiter-Glo ATP viability, 48 h; viability (% of DMSO): at 45.8 µM (top of the series). In a few lines:
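Each line is seeded at 500 cells per well and treated with library compounds for 48 hours under 37 °C, 5% CO2. CellTiter-Glo is then added for 5 min at room temperature before median relative luminescence is recorded.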

Test [9] in a line: Quantitative High-Throughput drug screen in 47 multiple myeloma cell lines against the NCATS MIPE library collection: KMS12PE_JCRB cell viability assay (AID 1918972). Also: nearly all actives have a fitted effect of over 30% in size. In a few lines:
as §2

The nature of test [10]: Quantitative High-Throughput drug screen in 47 multiple myeloma cell lines against the NCATS MIPE library collection: KMS26_JCRB cell viability assay (AID 1918975). Also: nearly all actives have a fitted effect of over 45% in size. In a few lines:
(§4)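 Inhibition of cell viability is measured here. Each line was plated at 500 cells per well, treated with MIPE 4.0 drugs, kept 48 hours at 37C, then assayed for ATP content by CellTiter-Glo luminescence.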

A short description of test [11]: Quantitative High-Throughput drug screen in 47 multiple myeloma cell lines against the NCATS MIPE library collection: MOLP8_DSMZ cell viability assay (AID 1918977). Also: nearly all actives have a fitted effect of over 45% in size. An outline of the steps:
(§5)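 Myeloma cells (500/well) treated with MIPE 4.0 compounds for 48 h at 37 °C, 5% CO2. Viability read as ATP via CellTiter-Glo luminescence after 5 min at RT; DMSO-only wells = 100%, media-only = 0% viability.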

A short description of test [12]: Quantitative High-Throughput drug screen in 47 multiple myeloma cell lines against the NCATS MIPE library collection: OCIMY1_PLB cell viability assay (AID 1918979). Also: nearly all actives have a fitted effect of over 35% in size. In a few lines: as §5
Test [13] is described as follows: Quantitative High-Throughput drug screen in 47 multiple myeloma cell lines against the NCATS MIPE library collection: H1112_PLB cell viability assay (AID 1918967; also: nearly all actives have a fitted effect of over 30% in size). In a few lines:
as §3

The nature of test [14]: Quantitative High-Throughput drug screen in 47 multiple myeloma cell lines against the NCATS MIPE library collection: KMS20_JCRB cell viability assay (AID 1918973). Also: nearly all actives have a fitted effect of over 45% in size. In a few lines:
as §3

Test [15] in a line: Quantitative High-Throughput drug screen in 47 multiple myeloma cell lines against the NCATS MIPE library collection: NCIH929_DSMZ cell viability assay (AID 1918978). Also: nearly all actives have a fitted effect of over 35% in size. In a few lines: as §5
Test [16] is described as follows: Quantitative High-Throughput drug screen in 47 multiple myeloma cell lines against the NCATS MIPE library collection: JJN3_DSMZ cell viability assay (AID 1918966; also: nearly all actives have a fitted effect of over 50% in size). An outline of the steps:
as §3

Test [17] is described as follows: Quantitative High-Throughput drug screen in 47 multiple myeloma cell lines against the NCATS MIPE library collection: KMS12BM_JCRB cell viability assay (AID 1918971). Also: nearly all actives have a fitted effect of over 35% in size. In a few lines: as §4
A short description of test [18]: Quantitative High-Throughput drug screen in 47 multiple myeloma cell lines against the NCATS MIPE library collection: MMM1_PLB cell viability assay (AID 1918976). Also: nearly all actives have a fitted effect of over 35% in size. In a few lines:
as §5

The nature of test [19]: Quantitative High-Throughput drug screen in 47 multiple myeloma cell lines against the NCATS MIPE library collection: KMS21BM_JCRB cell viability assay (AID 1918974). As to conditions: ATP luminescence, 48 h; viability: at 45.8 µM (top of the series). In a few lines:
as §3

Test [20] can be described thus: Quantitative High-Throughput drug screen in 47 multiple myeloma cell lines against the NCATS MIPE library collection: KHM11_PLB cell viability assay (AID 1918962). Also: nearly all actives have a fitted effect of over 35% in size. An outline of the steps: as §1

Results filed as inconclusive are left out. Active and inactive are the calls of the source. Calls follow the shape of the dose curve; as a rule, active = well fitted curve in the direction sought with a large enough effect; inconclusive = small, poorly fitted or top-dose-only effect, or another doubt; inactive = no such curve, though single readings can be large; an effect the other way counts as inactive or inconclusive.
Potency is read from the fitted curve at half-maximal effect.

Take `O=C(O)CCCCCC(=O)NN=C1CCCC1`: the Potency result in [1], in [2], in [4], in [5], in test [6] and in test [7] was “inactive” in each case. The Potency result in [8], in test [9], in test [10], in test [11] and in test [12] was “inactive” each time. The viability (% of DMSO) in [3] was 136% (active).

In the case of `CCOC(=O)C=C[C@H](C[C@@H]1CCNC1=O)NC(=O)[C@@H](CC(=O)[C@@H](NC(=O)c1cc(C)on1)C(C)C)Cc1ccc(F)cc1`, the Potency result in [1], in test [2], in test [3], in test [4], in test [13] and in test [7] was “inactive” each time. The Potency result in test [8], in test [9], in test [14], in test [10], in test [15] and in [12] was “inactive” throughout.

For the compound `NC(=O)c1ncn([C@@H]2O[C@H](CO)[C@@H](O)[C@@H]2O)c1N`, the Potency result in [1], in [2], in [3], in test [4], in test [16] and in test [13] was “inactive” each time. The Potency result in [8], in test [17], in [10] and in [15] was “inactive” throughout. In addition, the Potency in test [18] is 2.64 µM (active).

As for `CC(=O)OC[C@@H]1O[C@@H](n2ccc(=O)[nH]c2=O)[C@H](OC(C)=O)[C@H]1OC(C)=O`, the Potency result in [1], in test [2], in [3], in test [4], in test [5] and in test [16] was “inactive” in each case. In addition, the Potency result in test [13], in test [8], in [17], in [9], in [10] and in test [11] was “inactive” each time. Besides, the Potency entry in [15] and in test [12] was “inactive” throughout.

With `CCCCCCCCCCCCCCCC(=O)OC[C@@H](NC(=O)C(Cl)Cl)[C@H](O)c1ccc([N+](=O)[O-])cc1`, the Potency entry in [1], in test [2], in test [3], in test [4], in [5] and in test [13] was “inactive” throughout. Also, the Potency entry in test [8], in test [9], in test [14], in test [19] and in test [11] was “inactive” in each case.

With `O=c1ccn([C@@H]2O[C@H](CO)[C@H](O)[C@@H]2F)c(=O)[nH]1`, the Potency entry in [1], in test [2], in test [3], in [4], in test [14] and in test [19] was “inactive” throughout. The Potency entry in [10], in [11] and in [12] was “inactive” throughout. Also, the values for the Potency in [7], in [18] and in test [15] were 9.35 µM (active), 2.64 µM (active) and 11.8 µM (active), respectively.

As for `C=CC[C@@H]1C=C(C)C[C@H](C)C[C@H](OC)[C@H]2O[C@@](O)(C(=O)C(=O)N3CCCC[C@H]3C(=O)O[C@H](C(C)=C[C@@H]3CC[C@H](O)[C@H](OC)C3)[C@@H](C)[C@@H](O)CC1=O)[C@@H](C)C[C@@H]2OC`, the Potency is 1.48 µM (active) in test [1]; 2.09 µM (active) in test [2]; 2.64 µM (active) in [20]; 3.72 µM (active) in [4]; 1.18 µM (active) in test [5]; 0.935 µM (active) in test [6]. Also, the Potency in [16] is 0.662 µM (active); in [13], 3.32 µM (active); in test [7], 2.96 µM (active); in test [8] it was 0.743 µM (active); in test [9] it was 1.87 µM (active); in test [10] it was 0.935 µM (active). The Potency is 3.32 µM (active) in test [18], 1.32 µM (active) in [11] and 3.32 µM (active) in test [15].

For `COc1cccc2c1C(=O)c1c(O)c3c(c(O)c1C2=O)C[C@@](O)(C(=O)CO)C[C@@H]3O[C@H]1C[C@H](N)[C@H](OC2CCCCO2)[C@H](C)O1` (stereo not given in full), the Potency entry in [1], in test [2], in test [3], in test [8] and in test [9] was “inactive” each time. Also, the Potency in test [20] is 2.09 µM (active); in [4], 3.72 µM (active); in [6], 0.469 µM (active); in [16] it was 1.87 µM (active); in [13] it was 1.48 µM (active); in [7], 1.05 µM (active). Besides, the Potency in test [17] was 2.09 µM (active); in test [14], 1.18 µM (active); in test [11], 1.18 µM (active); in test [15], 0.935 µM (active); in test [12] it was 14.8 µM (active).

With `CC1(C)[C@H](O[C@H]2O[C@H](C(=O)O)[C@@H](O)[C@H](O)[C@H]2O[C@@H]2O[C@H](C(=O)O)[C@@H](O)[C@H](O)[C@H]2O)CC[C@@]2(C)[C@H]1CC[C@]1(C)[C@H]2C(=O)C=C2[C@H]3C[C@@](C)(C(=O)O)CC[C@]3(C)CC[C@]21C`, the Potency entry in [1], in test [2], in test [3], in [4], in test [13] and in [8] was “inactive” throughout. The Potency result in test [17], in test [9], in test [10], in test [15] and in test [12] was “inactive” in each case.

In the case of `CC(=O)SCC(Cc1ccccc1)C(=O)NCC(=O)OCc1ccccc1` (stereo not given), the Potency in test [1] was 1.66 µM (active); in [2] it was 3.32 µM (active); in test [20], 7.43 µM (active); in test [4] it was 3.72 µM (active); in test [5], 2.96 µM (active); in [6], 0.935 µM (active). For the same compound, the Potency in [16] is 5.9 µM (active); in [13], 1.66 µM (active); in test [7] it was 1.05 µM (active); in [8], 0.662 µM (active); in [17], 2.35 µM (active); in test [14] it was 2.35 µM (active). In addition, the Potency in test [10] was 18.7 µM (active); in test [18], 7.43 µM (active); in test [15], 1.05 µM (active).

Regarding `CCNC(=O)Nc1ccc(-c2nc3c(c(N4CCOC[C@H]4C)n2)CCN(C2COC2)C3)cc1`, the Potency in test [1] is 16.6 µM (active); in [2], 0.332 µM (active); in test [3], 0.0833 µM (active); in test [20], 0.469 µM (active); in test [5] it was 0.132 µM (active); in test [16], 0.833 µM (active). The Potency in test [13] was 0.59 µM (active); in test [7], 0.935 µM (active); in test [8], 0.59 µM (active); in [9], 5.26 µM (active); in [19] it was 2.35 µM (active); in test [10] it was 1.66 µM (active). Moreover, the Potency in [18] was 0.418 µM (active); in [11], 0.833 µM (active); in test [15], 0.526 µM (active); in test [12] it was 0.469 µM (active).
